From PubChem BioAssay
LMP1 NFkB inh = inhibitors of Epstein-Barr LMP1-induced NF-kappaB reporter; LMP1-induced NF-kappaB luciferase reporter cells, luminescence; inhibition, % at 12.5 µM; 350,000 tested, 0.69% active; in the data active = inhibition above about 41%; inconclusive = no clear call, values can overlap the other calls;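 also: 0% = neutral control wells and 100% = reference inhibitor control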
KKLEB cytotox = reduces viability of KKLEB cystic fibrosis airway cells | KKLEB CF airway cells viability, ATPlite luminescence, overnight; stronger effect = lower value; cells stimulated with P. aeruginosa culture filtrate | activity change (cytotoxicity), % at 5 µM | AID 602141 | 360,000 tested, 0.36% active;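 active = corrected activity change at or below -50% at 5 µM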
CF NFkB inh = inhibitors of cystic fibrosis induced NF-kB | KKLEB NF-kB-GFP reporter, PAF-induced, GFP fluorescence overnight | inhibition, % at 5 µM | 360,000 tested, 0.86% active | AID 588850;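 active = at least 50% inhibition at 5 µM, scaled per plate between neutral and stimulator controls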;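 also: PAF is a Pseudomonas aeruginosa culture filtrate used as stimulus; plate controls were PAF-stimulated DMSO wells for no effect and unstimulated DMSO wells for full effect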
Shn3 3UTR inh = Schnurri-3 reporter inhibition in Clone20 osteoblasts. 360,000 tested, 0.52% active. Clone20 osteoblast Shn3 3'UTR firefly luciferase, 24 h. AID 588674. inhibition, % at 12.5 µM;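 active = mean inhibition of at least 75% with every replicate also reaching 75%; inconclusive = mean inhibition at least 75% but some replicate below; inactive = mean inhibition below 75%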;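 also: 0% = median of neutral control wells and 100% = pilot-screen positive control compound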
TRPM1 prom inh = MITF TRPM1 promoter inhibition in SK-MEL-5 cells | inhibition, % at 12.5 µM | SK-MEL-5 TRPM1 promoter luciferase, 24 h | 330,000 tested, 0.83% active | AID 488899;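 active = mean inhibition across replicates of 60% or more, whatever share of single replicates reaches that level; inconclusive = some that reach 60%, reason not given; inactive = mean inhibition across replicates below 60%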
Peg3 promoter = Peg3 promoter activity inhibition; HeLa PEG-Prom luciferase reporter, luminescence, overnight; inhibition, % at 20 µM; 360,000 tested, 1.7% active; AID 588405;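 active = inhibition of at least 50% at 20 µM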
The depositor's hits bear a star; ? = inconclusive; / = not tested or not shown; ! = a repeat was not active. Compounds with a hit are over-represented: about 2.9% of the library has one in this group of screens.

SMILES	LMP1 NFkB inh	KKLEB cytotox	CF NFkB inh	Shn3 3UTR inh	TRPM1 prom inh	Peg3 promoter
COc1ccccc1[C@@]1(C)ON(c2ccccc2C(F)(F)F)C1=O	1.8	1.2	44.8	-21.9	15.7	77.2*
Cc1cc(NC(=O)CSc2nc3sc(C)c(C)c3c(=O)n2C2CCCC2)no1	1.9	-59.2*	36.4	42.2	-0.7	20.0
COc1cc(CNC(=O)Nc2nc(C(N)CCc3ccccc3)cs2)cc(OC)c1OC (stereo not drawn)	/	-16.8	12.7	-13.3	/	39.8
COc1cccc(C(O)c2nc(-c3cnn(C)c3)cs2)c1 (stereo not drawn)	/	9.9	-11.0	-2.6	/	9.1
O=[N+]([O-])c1ccc(Cl)c(S(=O)(=O)NCC2CCCO2)c1 (stereo not drawn)	47.8*	-3.5	9.4	-7.7	3.7	10.1
O=C(Nc1nc(-c2cccs2)cs1)c1ccc([N+](=O)[O-])o1	-22.2	-12.8	75.5*	-4.7	86.3*	-20.5
O=C(NCC1CCCCC1)c1ccc2nc([C@@H]3O[C@H](CO)[C@H](O)[C@H](O)[C@H]3O)[nH]c2c1	/	3.7	-5.3	4.6	/	-9.4
CCCCCSc1nc2c(c(=O)[nH]c(=O)n2C)n1C	-1.2	-25.1	30.5	10.4	/	-11.1
COc1ccc(C(CCNCc2ccc(OC(C)C)cc2)C(C)C)cc1 (stereo not drawn)	/	-9.5	2.3	70.1	/	49.2
Cc1ccccc1Oc1ccc2c(c1)[C@@H]1C[C@H](N(C)C(=O)Nc3cc(Cl)cc(Cl)c3)[C@H]([C@H](C)O)C(=O)N1CC2	13.3	-13.1	-2.5	3.8	-6.6	68.1*
CCC(NCc1cccnc1)c1ccc(OC)c(OC)c1 (stereo not drawn)	-9.5	-10.4	2.1	6.2	-3.7	5.4
COc1ccc(CNCCC(c2ccc(OC(C)C)cc2)c2ccccc2OC)cc1 (stereo not drawn)	16.3	-32.5	27.3	96.5*	44.1	113.1*
COc1ccccc1CNC(=O)Nc1nc(C(N)C(C)C)cs1 (stereo not drawn)	/	-13.2	-19.5	-1.4	/	-7.9
CCCCCCc1cc2cc(-c3nnc(-c4ccccc4O)o3)c(=O)oc2cc1O	-8.0	-66.4*	-34.4	8.8	45.9	36.0
CC1=C2C3OC(=O)C(C)C3CCC2(C)C=CC1=NO (stereo not drawn)	-0.5	6.6	11.5	-4.9	-3.9	4.6
CSc1ncccc1C(=O)N1CCC(C)(C(=O)O)C1 (stereo not drawn)	/	15.8	-17.0	-5.6	/	0.9
C=C1C(=O)OC2C1C(OC(=O)C(C)=CC)CC(=C)C1C(O)C3OC3(C)C21O (stereo not drawn)	9.8	-15.5	21.8	-21.1	10.9	25.6
CCOc1ccc(N=Nc2cc(C(C)C)ccc2O)cc1	-4.8	-1.3	-5.5	-5.9	-22.8	-74.0
Cc1cc(-n2c(C)cc(C(=O)CSc3nnnn3-c3ccc(Cl)cc3)c2C)no1	-2.4	-67.9*	50.6*	10.7	13.6	6.9
Cc1ccc([C@@H]2C[C@H]3[C@@H](CN2S(=O)(=O)c2ccc(Cl)cc2)C(=O)C[C@@H](c2ccccc2)N3S(=O)(=O)c2ccc(C)cc2)cc1	-1.4	11.1	0.2	50.3	/	1.0
O=[N+]([O-])c1ccc2nc(NN=Cc3ccc(O)cc3)sc2c1	-9.5	-6.3	33.9	15.8	20.9	72.2*
c1ccc(-c2oc3ncnc(NCCCN4CCOCC4)c3c2-c2ccccc2)cc1	7.6	-15.2	-3.4	11.8	4.8	38.6
O=C(Nc1cccnc1)C1Cc2c(-c3ccco3)ccnc2O1 (stereo not drawn)	/	-7.8	-21.9	-2.2	/	12.1
C=CC(=O)N1C/C(=C/c2ccc(Cl)cc2)C(=O)/C(=C\c2ccc(Cl)cc2)C1	86.3*	-97.3*	87.3*	97.3*	98.3*	103.4*
CN1C=CC(C(C(N)=O)c2ccccc2)c2ccccc21 (stereo not drawn)	5.8	-0.7	-5.2	-16.9	/	9.4
SMILES	LMP1 NFkB inh	KKLEB cytotox	CF NFkB inh	Shn3 3UTR inh	TRPM1 prom inh	Peg3 promoter
COc1cccc(CNC(=O)c2ccc(S(=O)(=O)N3CCCCC3)cc2)c1	-4.8	5.1	2.7	-1.2	/	14.4
Oc1[nH]c2ccccc2c1N=NC(=S)N1CCOCC1	4.5	25.5	17.1	/	92.5*	53.5*
COCCNC(=O)C1CCCN(C(=O)c2nc3ccccc3s2)CC1 (stereo not drawn)	/	23.1	-6.6	15.5	/	8.7
O=C(Nc1nc(-c2cc(Cl)sc2Cl)cs1)c1cccs1	-66.1	9.0	-9.8	-30.5	-50.6	-202.0
NC(=NCCCCCCN=C(N)/N=C(\N)Nc1ccc(Cl)cc1)/N=C(\N)Nc1ccc(Cl)cc1	10.3	22.8	19.7	81.1	30.9	101.6*!
CCc1nc2c(OCCOc3ccc(F)cc3)cccn2c1N(C)C(=O)c1ccco1	/	-17.4	-3.8	-9.5	/	9.0
C/C(=N/NS(=O)(=O)c1ccc(CC(C)C)cc1)c1ccncc1	16.9	1.5	10.7	87.4*	19.1	32.5
Cc1ccc(NC(=O)Cn2nc(C)c3ccccc3c2=O)cc1F	44.1*	5.1	-0.8	-2.4	2.9	11.2
CCn1c(/N=C/c2ccccc2NS(=O)(=O)c2ccc(C)cc2)nc2ccccc21	-3.6	-16.2	61.0*	1.4	8.5	24.1
COc1cccc2sc3ccc(C#CC4(O)CCCCC4)cc3c(=O)c12	-35.3	-14.3	-34.9	-86.2	-101.6	-162.5
Cc1ccc(C)c(S(=O)(=O)N2CCN(C(=O)C3CCN(c4ncnc5sc(C)c(C)c45)CC3)CC2)c1	29.3	5.9	-5.8	89.3*	30.3	44.7
Nc1nc(=S)[nH]c2c1C1(CCCCC1)Cc1ccccc1-2	-12.9	9.0	-26.4	90.1*	10.4	-11.0
Cc1nn(-c2ccccc2)c(C)c1/C=N/n1c(-c2ccc(Cl)cc2)n[nH]c1=S	3.4	2.8	17.2	10.7	3.9	52.7*
COc1cccc(CN2CCC2(C)C(=O)Nc2ccc3c(c2)CCN3C(C)=O)c1F (stereo not drawn)	/	-5.7	7.5	-8.6	/	1.9
CCCCCCCCNCCS(=O)(=O)NC1CCCCC1	2.0	-20.0	22.4	16.5	-6.1	26.4
CSc1nc(N)c(C#N)c(-c2ccc(Cl)cc2)c1C#N	-7.6	-4.7	-2.8	10.7	2.8	57.8*
Cc1cc(C)nc(Nc2nc(C(N)CCc3ccccc3)cs2)n1 (stereo not drawn)	/	-13.3	26.8	16.1	/	15.2
N#CCc1ccnc2ccccc12	8.9	29.5	-11.5	-0.2	1.7	1.9
COc1ccc(Cn2nnnc2C(CC(C)C)N2CCN(c3ccccc3)CC2)cc1 (stereo not drawn)	8.3	-3.9	1.6	25.5	0.6	22.5
CN(C#N)c1nc(Cl)nc(Nc2cccc(Cl)c2)n1	-4.2	-2.3	15.1	-26.0	7.7	99.2*
